Measurements reported in PubChem BioAssay.
Calls of active or inactive are those of the source.

Key:
[1] = compounds binding Alexa647 anti-His antibody – biochemical, small-molecule microarray, 635 nm fluorescence, artefact control for SMM control protein annotation, primary screen (AID 1128); settings: higher = more signal;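 also: score merges feature fluorescence with signal-to-noise for each printed compound spot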
[2] = system: Human papillomavirus type 1a E7 protein (residues 1-88); assay: HPV1a E7 small-molecule binders, primary screen, biochemical, small-molecule microarray, residues 1-88, 635 nm (AID 1129); settings: small-molecule microarray binding, fluorescence 635 nm; higher = more signal
[3] = target: Focal adhesion kinase 1 (Homo sapiens) (UniProt Q05397); assay: PTK2 protein binding on printed compound slides – biochemical, small-molecule microarray, 635/667 nm fluorescence, BSA, DTT, primary screen (AID 1130); settings: 635 nm fluorescence, higher = more signal;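 also: composite of spot emission at 667 nm and signal to noise over triplicate slides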
Sequence of Focal adhesion kinase 1 (Homo sapiens) (Q05397 whole entry, looked up): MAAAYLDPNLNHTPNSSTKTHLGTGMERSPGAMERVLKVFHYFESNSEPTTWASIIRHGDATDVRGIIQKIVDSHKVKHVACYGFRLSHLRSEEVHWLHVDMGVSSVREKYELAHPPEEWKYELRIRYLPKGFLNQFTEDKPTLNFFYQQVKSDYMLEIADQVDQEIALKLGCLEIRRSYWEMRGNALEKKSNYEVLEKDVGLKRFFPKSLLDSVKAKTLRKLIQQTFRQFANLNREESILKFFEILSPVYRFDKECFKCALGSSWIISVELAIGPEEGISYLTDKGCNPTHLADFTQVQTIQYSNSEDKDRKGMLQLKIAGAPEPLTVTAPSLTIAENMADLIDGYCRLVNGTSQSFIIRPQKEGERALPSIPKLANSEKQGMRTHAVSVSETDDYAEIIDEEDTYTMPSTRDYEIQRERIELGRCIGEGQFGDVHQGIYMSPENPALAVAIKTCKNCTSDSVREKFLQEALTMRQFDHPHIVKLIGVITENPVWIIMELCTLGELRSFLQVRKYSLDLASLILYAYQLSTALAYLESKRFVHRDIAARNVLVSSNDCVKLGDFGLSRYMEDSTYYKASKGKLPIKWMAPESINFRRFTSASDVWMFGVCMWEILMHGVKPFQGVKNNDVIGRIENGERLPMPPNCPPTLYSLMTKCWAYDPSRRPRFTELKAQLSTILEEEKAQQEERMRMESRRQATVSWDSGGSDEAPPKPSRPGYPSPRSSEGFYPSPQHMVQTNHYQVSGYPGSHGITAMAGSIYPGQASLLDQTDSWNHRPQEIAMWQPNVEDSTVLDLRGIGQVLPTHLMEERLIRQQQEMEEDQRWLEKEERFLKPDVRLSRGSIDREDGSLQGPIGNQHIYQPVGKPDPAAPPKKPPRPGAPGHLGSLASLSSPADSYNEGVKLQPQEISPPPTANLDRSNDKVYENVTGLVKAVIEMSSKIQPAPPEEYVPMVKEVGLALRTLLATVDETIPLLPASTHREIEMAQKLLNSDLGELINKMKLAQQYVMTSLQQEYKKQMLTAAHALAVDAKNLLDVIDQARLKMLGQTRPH

[4] = system: Fibrinogen (Alexa647-labelled); assay: Alexa647-fibrinogen binding to printed small molecules – biochemical, small-molecule microarray, 635/667 nm fluorescence, artefact control for SMM control-protein annotation, profiling panel (AID 1131); settings: fibrinogen-A647 binding fluorescence, higher = more signal;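 also: z-score merges 667 nm fluorescence with per-spot signal-to-noise over triplicate slides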
[5] = target: Follistatin (Homo sapiens) (UniProt P19883); assay: FST protein binding to printed compounds – biochemical, small-molecule microarray, 635/667 nm fluorescence, primary screen (AID 1132); settings: 635 nm fluorescence, higher = more signal
Sequence of Follistatin (Homo sapiens) (P19883 whole entry, looked up): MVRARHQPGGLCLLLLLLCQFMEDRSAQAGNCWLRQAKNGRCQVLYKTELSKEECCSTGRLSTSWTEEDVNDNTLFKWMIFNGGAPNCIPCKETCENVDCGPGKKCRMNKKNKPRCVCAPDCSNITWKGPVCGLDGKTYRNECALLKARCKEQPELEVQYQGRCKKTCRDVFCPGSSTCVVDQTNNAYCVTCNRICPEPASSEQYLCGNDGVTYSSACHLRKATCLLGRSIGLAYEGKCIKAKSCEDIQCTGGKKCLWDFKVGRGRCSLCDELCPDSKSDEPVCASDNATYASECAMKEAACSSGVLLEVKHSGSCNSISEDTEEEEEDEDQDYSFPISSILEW

[6] = target: Fibroblast growth factor 2 (Homo sapiens) (UniProt P09038); assay: basic fibroblast growth factor binding to printed compounds – biochemical, small-molecule microarray, 635/667 nm fluorescence, primary screen (AID 1133); settings: FGF2, fluorescence 635/667, higher = more signal
Sequence of Fibroblast growth factor 2 (Homo sapiens) (P09038 whole entry, looked up): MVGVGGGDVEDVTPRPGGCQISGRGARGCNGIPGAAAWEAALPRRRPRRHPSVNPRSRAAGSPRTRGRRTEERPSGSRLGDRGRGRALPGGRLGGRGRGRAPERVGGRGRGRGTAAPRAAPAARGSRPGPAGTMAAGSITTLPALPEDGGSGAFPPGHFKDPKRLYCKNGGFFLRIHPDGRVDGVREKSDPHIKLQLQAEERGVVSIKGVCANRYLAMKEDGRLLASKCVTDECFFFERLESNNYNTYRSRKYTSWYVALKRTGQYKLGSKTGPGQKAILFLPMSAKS

[7] = JC-1 mitochondrial potential readout, lung cancer cells – cell-based, A549, JC-1 fluorescence, basal, 24 h, 100 nL, profiling panel (AID 1138); settings: higher = more signal;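 also: A549 lung adenocarcinoma cells under basal conditions with no added stimulus; test concentration not given here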
Lefty1 = Lefty1 protein binding to printed compounds – biochemical, small-molecule microarray, 635/667 nm fluorescence, primary screen (AID 1139); settings: fluorescence 635/667, higher = more signal
[8] = system: wheat germ agglutinin (Triticum aestivum), Alexa647-labelled; assay: Alexa647-WGA lectin binding to printed small molecules – biochemical, small-molecule microarray, 635/667 nm fluorescence, artefact control for SMM control-protein annotation, profiling panel (AID 1140); settings: WGA-A647 binding, 635 nm fluorescence, higher = more signal;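 also: score merges 667 nm feature emission with signal to noise over triplicate slides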
[9] = target: Luciferin 4-monooxygenase (Photinus pyralis) (UniProt P08659); assay: inhibition of purified Photinus pyralis luciferase – biochemical, luminescence, purified enzyme, 2006 set, primary screen (AID 1141); settings: purified firefly luciferase, SteadyGlo luminescence, 30 min; higher = more signal, called active from +8 up or from −8 down;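 also: cell-free assay with purified firefly luciferase at 100 ng per well in PBS; test concentration not given here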
Sequence of Luciferin 4-monooxygenase (Photinus pyralis) (P08659 whole entry, looked up): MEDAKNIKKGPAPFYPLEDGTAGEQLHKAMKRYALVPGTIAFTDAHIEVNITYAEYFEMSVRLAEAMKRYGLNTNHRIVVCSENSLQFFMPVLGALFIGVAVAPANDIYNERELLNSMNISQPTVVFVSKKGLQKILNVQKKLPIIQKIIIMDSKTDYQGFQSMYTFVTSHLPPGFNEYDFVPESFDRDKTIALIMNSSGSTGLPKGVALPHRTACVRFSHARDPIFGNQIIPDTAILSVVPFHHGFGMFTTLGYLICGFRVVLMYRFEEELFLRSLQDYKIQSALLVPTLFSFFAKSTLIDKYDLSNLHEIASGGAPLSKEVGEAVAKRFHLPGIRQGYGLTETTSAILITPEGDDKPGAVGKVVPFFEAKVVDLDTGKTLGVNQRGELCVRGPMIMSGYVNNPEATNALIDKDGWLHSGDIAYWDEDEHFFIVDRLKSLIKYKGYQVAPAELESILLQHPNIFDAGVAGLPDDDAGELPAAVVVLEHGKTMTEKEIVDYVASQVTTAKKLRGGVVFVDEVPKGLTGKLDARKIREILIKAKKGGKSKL

Row | SMILES | composite z-score [1] | composite z-score [2] | composite z-score [3] | composite z-score [4] | composite z-score [5] | composite z-score [6] | z-score [7] | composite z-score (Lefty1) | composite z-score [8] | z-score [9]
1 | CC(C)(C)OC(=O)CC[C@@]1(C(=O)N2CCCCC2)N=C(c2ccc(OCCCO)cc2)O[C@@H]1c1ccccc1 | 1.87 | 1.25 | 0.744 | 1.02 | 1.09 | 1.04 | 1.09 | 0.501 | 1.27 | -1.73 (inactive)
2 | CC(C)[C@@H](C(=O)O)n1cc(C2(O)CCCCC2)nn1 | 0.948 | 1.1 | 0.167 | 0.598 | 0.486 | 0.2 | 0.0494 | 0.528 | 0.0063 | 0.983 (inactive)
3 | COCCOC(=O)N1C(=O)[C@@]2(c3cc(C#CC4(O)CCCCCC4)ccc31)[C@H](c1ccccc1OCCO)N1[C@H](c3ccccc3)[C@H](c3ccccc3)OC(=O)[C@H]1[C@@H]2C(=O)N1CCc2cc(OC)c(OC)cc2C1 | 2.27 | 1.23 | 0.669 | 0.895 | 0.653 | 0.461 | -0.932 | 0.8 | 0.632 | -0.022 (inactive)
4 | C=C(C(=O)CC[C@H](OC(C)=O)c1ccccc1OCCO)C(C)C | -0.29 | -0.936 | -0.385 | -0.262 | 1.25 | 0.38 | -1.25 | 0.696 | -0.209 | 0.168 (inactive)
5 | CO[C@H]1O[C@H](CO)[C@@H](OC(=O)Nc2ccccc2)[C@@H]2OC(=O)[C@@H](Cc3ccc4ccccc4c3)C/C=C/C[C@H](Cc3ccc4ccccc4c3)C(=O)O[C@@H]12 | 0.79 | 1.2 | 1.12 | 0.768 | 0.935 | 0.477 | 0.461 | 0.698 | 0.807 | -1.97 (inactive)
6 | CC[C@@H]1C=C(C(=O)O)[C@H](c2ccc(C)cc2)N1S(=O)(=O)c1ccc(C)cc1 | -0.479 | 1.23 | 0.827 | 0.915 | 0.163 | 0.0388 | -0.233 | 0.285 | 0.568 | 2.28 (inactive)
7 | COc1ccc([Si](C)(C)[C@@H]2[C@@H](CCO)O[C@]3(C(=O)N(Cc4cccc(N5CCOC5=O)c4)c4ccccc43)[C@H]2C)cc1 | 0.0657 | 0.981 | -0.0325 | 0.9 | 1 | 0.568 | -0.393 | 0.26 | 1.08 | -0.335 (inactive)
8 | CCN(CC)c1ccc(N2CC=CC34O[C@@H]5/C=C\CCC(C)OC(=O)C5[C@H]3C(=O)N(CCCCCO)[C@@H]4C2=O)cc1 (stereo not given in full) | -0.117 | -0.886 | -0.336 | -0.899 | -0.614 | -0.48 | 0.105 | -0.978 | 0.208 | -0.659 (inactive)
9 | OB1C=CCC(CCc2ccccc2)O1 (stereo not given) | -0.837 | -0.692 | -0.153 | -0.894 | 0.0417 | 0.712 | 1.13 | -0.732 | -0.477 | -1.83 (inactive)
10 | CCOC(=O)C[C@H]1[C@H](OC(=O)c2ccc(-c3ccccc3)cc2)[C@@H](NC(=O)c2ccccc2)c2cc(OCCCO)ccc2N1C(=O)c1ccc2ccccc2n1 | 0.241 | 1.06 | 0.426 | 0.836 | -0.0321 | -0.0974 | -0.0602 | -0.329 | 0.693 | 0.0119 (inactive)
11 | C#CCN1[C@H](/C=C/C2CC2)[C@H](Cc2ccccc2)OC(=O)[C@@H]1Cc1ccccc1 | 0.924 | 0.743 | 0.229 | 0.884 | 0.578 | 0.242 | 3.8 | 0.536 | -0.153 | -0.373 (inactive)
12 | Cc1c(NC(=O)/C(C#N)=C/c2cccc([N+](=O)[O-])c2)c(=O)n(-c2ccccc2)n1C | 0.551 | 1.02 | -0.148 | 0.985 | 0.7 | 0.793 | 0.365 | 0.931 | 0.441 | -1.09 (inactive)
13 | CC(C)[Si](C#C[Si](C(C)C)(C(C)C)C(C)C)(O[C@H](C)c1cn(Cc2ccccc2)nn1)C(C)C | 0.386 | 1.01 | 0.677 | 0.872 | 0.509 | 0.427 | 0.0378 | 0.56 | 0.502 | -0.398 (inactive)
14 | CCCNC(=O)[C@@H]1c2ccccc2C(=O)N(Cc2ccccc2OC)[C@H]1c1ccc(CO)cc1 | 2.08 | 1.22 | 0.609 | 0.937 | 0.98 | 1.06 | 1.53 | 0.482 | 0.712 | -0.452 (inactive)
15 | C=CCC(OC(C)=O)[C@@H]1[C@@H](N(Cc2ccc(-c3ccccc3)cc2)C(=O)Cc2ccc(F)cc2)c2cc(OCCCO)ccc2N1C(=O)c1ccc2ccccc2c1 (stereo not given in full) | -0.264 | -0.0066 | 0.16 | -0.163 | 0.296 | 0.288 | 1.73 | 0.125 | -0.117 | -0.87 (inactive)
16 | C=CC[C@@]1(C(=O)N2CCCCC2)N=C(c2ccc(OCCCO)cc2)O[C@@H]1c1ccccc1CN=[N+]=[N-] | 2.75 | 1.27 | 0.398 | 1.02 | 1.37 | 0.288 | -0.0114 | 0.484 | 0.768 | -1.37 (inactive)
17 | NCCCCCNC(=O)[C@H]1C[C@H]2C(=O)N3CCC[C@H]3C(=O)N2[C@H]1c1ccc(O)cc1 | 0.695 | 1.15 | 0.223 | 0.894 | 1.34 | 1.35 | -0.373 | 1.1 | 0.781 | -0.462 (inactive)
18 | CN(C)C(=O)[C@]1(Cc2ccccc2)N=C(c2ccc(OCCCO)cc2)O[C@@H]1c1ccccc1N=[N+]=[N-] | 2.47 | 1.2 | 0.203 | 0.96 | 1.33 | 1.63 | 0.702 | 0.244 | 0.702 | -5.05 (inactive)
19 | COC(=O)[C@@]1(Cc2ccc(OC)cc2)[C@H]2c3cc(C(=O)N(C)C)n(Cc4ccc(C(F)(F)F)nc4)c3C[C@H]2CN1C(=O)c1ccccc1 | 0.598 | 0.846 | 1.2 | 0.843 | -0.0313 | -0.49 | 0.549 | -0.501 | 0.833 | 0.678 (inactive)
20 | C=CCC(OC(C)=O)[C@@H]1[C@@H](N(Cc2cc3ccccc3o2)C(=O)Cc2ccc(OC)cc2)c2cc(OCCCO)ccc2N1C(=O)c1ccc2ccccc2c1 (stereo not given in full) | 0.19 | -0.491 | 0.115 | -1.19 | 0.2 | -0.568 | -0.319 | 0.128 | 0.757 | 0.148 (inactive)
21 | O=C(O)[C@@]1(CCS(=O)(=O)c2ccccc2)N=C(c2ccc(OCCCO)cc2)O[C@H]1c1ccccc1 | 2.65 | 0.23 | 0.264 | 0.993 | 0.265 | -0.761 | 0.175 | -0.387 | 0.763 | -1.56 (inactive)
